Bioassay records as filed in PubChem BioAssay.
In the library only some 27% were active in any assay of this set; here they are far more common.
CYP2C9 inh: blockers of cytochrome P450 2C9 activity – biochemical, luminescence, ADME assay, primary screen | P11712 | CYP2C9 Supersomes, luciferin-H conversion | inhibition, % at 5 µM | actives 20% (n = 96,000) | AID 777, 2007;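 active means blocking of liver enzyme CYP2C9 beyond about 50% at 5 µM, limit read from the data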
CYP2C19 activ: human CYP2C19 activators, primary screen, biochemical, luminescence | recombinant CYP2C19, luciferin-H EGE luminescence; active compounds read high; 0 = fully inhibited enzyme, 1 = untreated enzyme | AID 1025, 2008 | Cytochrome P450 2C19 (Homo sapiens), P33261 | activation factor at 5 µM | 96,000 tested, under 10 active;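 active means activation factor of at least 2 at 5 µM in the primary screen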;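 further: 0 = wells with 2.5 mM tranylcypromine and 1 = vehicle-only wells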
CYP2C19 inhib: blockers of cytochrome P450 2C19 activity – biochemical, luminescence, ADME assay, primary screen | P33261 | CYP2C19 Supersomes, luciferin-H EGE luminescence, 30 min | inhibition, % at 5 µM | actives 21% (n = 96,000);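 active means CYP2C19 inhibition above a set limit at 5 µM in the primary screen, cut at about 50% in these data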;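 further: plate controls were negative control wells for no effect and 2.5 mM tranylcypromine positive control for full effect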
sEH activator: soluble epoxide hydrolase activators, primary screen, biochemical, human sEH; AID 717, 2007; activation, % at 2 µM; purified human sEH enzymatic activity, activator screen; actives 0.04% (n = 91,000); in the data active means activation above about 37%
Target sequence (P34913 whole entry, looked up): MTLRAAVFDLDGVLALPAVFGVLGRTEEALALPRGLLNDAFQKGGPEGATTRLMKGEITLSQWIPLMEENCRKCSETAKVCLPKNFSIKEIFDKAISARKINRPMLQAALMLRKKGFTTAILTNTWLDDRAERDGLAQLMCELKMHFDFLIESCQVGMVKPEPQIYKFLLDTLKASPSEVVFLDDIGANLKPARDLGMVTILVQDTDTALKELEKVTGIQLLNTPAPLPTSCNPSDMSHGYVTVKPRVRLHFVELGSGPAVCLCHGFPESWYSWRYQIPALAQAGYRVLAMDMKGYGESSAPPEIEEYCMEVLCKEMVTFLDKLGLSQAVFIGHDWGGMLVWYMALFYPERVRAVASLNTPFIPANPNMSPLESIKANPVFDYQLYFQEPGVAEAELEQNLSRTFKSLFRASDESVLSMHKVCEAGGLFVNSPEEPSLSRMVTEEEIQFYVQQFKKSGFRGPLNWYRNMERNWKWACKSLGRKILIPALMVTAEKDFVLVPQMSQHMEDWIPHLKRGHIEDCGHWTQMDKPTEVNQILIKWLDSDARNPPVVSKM
CYP2C9 activ: human CYP2C9 activators, primary screen, biochemical, luminescence. recombinant CYP2C9, luciferin-H conversion; active compounds read high; factor 1 = untreated enzyme, 0 = blocked. activation factor at 5 µM. actives 1.4% (n = 96,000). AID 1024, 2008;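 active means activation factor of 2 or more for CYP2C9 at a 5 µM dose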;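 further: 0 = sulfaphenazole-blocked wells and 1 = vehicle-only wells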
sEH inhibitor: soluble epoxide hydrolase inhibitors, primary screen, biochemical, human sEH; Bifunctional epoxide hydrolase 2 (Homo sapiens), P34913; recombinant human sEH enzymatic activity assay; inhibition, % at 2 µM; actives 0.34% (n = 91,000); in the data active means inhibition above about 80%
An asterisk follows results filed as active; x = not tested or not shown.

SMILES | CYP2C9 inh | CYP2C19 activ | CYP2C19 inhib | sEH activator | CYP2C9 activ | sEH inhibitor
O=S(=O)(NC1CCCCC1)c1ccc(Cl)s1 | 85* | 0.1 | 90* | 4 | 0.2 | -5
CCOC(=O)c1sc(NC(=O)CSc2nc(-c3ccco3)cc(C(F)(F)F)n2)c(C#N)c1C | 74* | 0.6 | 43 | 0 | 0.3 | -1
c1cnc(SCCCOc2ccc3ccccc3c2)nc1 | 16 | 0.9 | 10 | 2 | 0.8 | 0
CC(Oc1ccc(Cl)cc1Cl)C(=O)NC1=NN(c2ccccc2)C(=O)C1 (configuration not stated) | 53* | 0.7 | 32 | 10 | 0.5 | -6
O=C(COc1ccccc1F)c1ccc(O)cc1O | 6 | 0.1 | 92* | x | 0.9 | x
Cc1c(O)c(CN2CCCC2)cc2c3c(c(=O)oc12)CCC3 | 52* | 0.6 | 36 | 7 | 0.5 | -8
CC1CN(C(=O)c2ccc(COCC(F)(F)F)o2)CC(C)O1 (configuration not stated) | -19 | 1 | 4 | -1 | 1.2 | 2
COc1ccc(C2N=C(c3ccccc3)NC(c3ccccc3)=N2)cc1 | x | x | x | 16 | x | -10
CCCCn1c(SCC(=O)Nc2nccs2)nc2ccccc2c1=O | 18 | 0.9 | 8 | 0 | 0.8 | 2
CCCCC(=Nc1ccc(N)cc1)C1=C(O)C(C(=O)OC)C(C)(C)CC1=O (configuration not stated) | 51* | 1 | 2 | 5 | 0.5 | -4
COc1ccc2nc(SCC(=O)Nc3ccc(S(=O)(=O)Nc4nccc(C)n4)cc3)[nH]c2c1 | 23 | 0.7 | 29 | 14 | 0.8 | -16
CC(C)(C)c1ccc(C(=O)NNC(=O)C(=O)N2CCCCC2)cc1 | 6 | 1 | 0 | -2 | 0.9 | 5
O=C(CSc1nnc(Cc2ccccc2)o1)NCc1ccco1 | 0 | 1 | -2 | -5 | 1 | 9
c1ccc(CCSc2nccn2-c2ccccc2)cc1 | 54* | 0.4 | 61* | 5 | 0.5 | -3
O=C1NC2(NN1c1ccccc1)C1CC3CC(C1)CC2C3 (configuration not stated) | -6 | 1 | -1 | -7 | 1.1 | 8
Cc1cc(NC(=O)CSc2nccn2-c2ccc(Cl)cc2)no1 | 54* | 0.2 | 81* | -1 | 0.5 | 4
O=C1C=C(NCc2ccc(Cl)c(Cl)c2)C2(CCCCC2)O1 | 38 | 0.2 | 77* | -19 | 0.6 | 19
Cn1cc(S(=O)(=O)CC(=O)N2CCc3ccccc32)c2ccccc21 | 42 | 0.3 | 67* | -4 | 0.6 | 3
Cc1ccc(OCCN2C(=O)c3ccccc3C2=O)c(C)c1 | -2 | 0.8 | 23 | -9 | 1 | 7
O=C1CCNc2cc3ccccc3cc21 | 24 | 0.5 | 52* | -7 | 0.8 | 5
COc1cc(C2c3c(oc4ccccc4c3=O)C(=O)N2Cc2ccncc2)ccc1O (configuration not stated) | 73* | 0.5 | 47 | 6 | 0.3 | -4
O=S1(=O)C=C(SCc2ccc(Cl)c(Cl)c2)Nc2ccccc21 | 71* | 0.3 | 68* | 0 | 0.3 | -2
Cc1cc(C)n2nc(/C(C#N)=C/c3ccccc3)c(C#N)c2n1 | 18 | 0.9 | 5 | -17 | 0.8 | 15
CCOC(=O)c1c(NC(=O)CSc2n[nH]c(-c3ccco3)n2)sc(C)c1C | 88* | 0.6 | 37 | 4 | 0.1 | 0
CCOC(=O)CSc1nc2cc(C)ccc2cc1C#N | -5 | 1.1 | -9 | 2 | 1.1 | 0
SMILES | CYP2C9 inh | CYP2C19 activ | CYP2C19 inhib | sEH activator | CYP2C9 activ | sEH inhibitor
O=C(NCc1cccnc1)c1cccc(F)c1 | -5 | 0.6 | 44 | x | 1.1 | x
O=S(=O)(NCC(c1cccnc1)N1CCN(c2ccc(F)cc2)CC1)c1ccc(F)cc1 (configuration not stated) | 72* | 0.2 | 84* | 6 | 0.3 | -6
Cc1cc(C(F)(F)F)nn1CC(=O)NCc1ccccc1 | -37 | 0.5 | 52* | 15 | 1.4 | -13
CCOC(=O)c1[nH]c(C)c(C(=O)Nc2ccc(C)c(Cl)c2)c1C | x | x | x | -11 | x | 11
O=C(CN1CCN(C(=O)c2ccccc2)CC1)Nc1ccc(Br)cn1 | -9 | 1 | 3 | -15 | 1.1 | 16
Cc1noc(NS(=O)(=O)c2ccc(N/C=C/C(=O)c3cccnc3)cc2)c1C | -9 | 1.1 | -10 | x | 1.1 | x
Cc1ccc(-c2cc3nn(-c4ccccc4)c(N)c3c(=O)o2)cc1 | 16 | 0.9 | 12 | 8 | 0.8 | -5
CCOC(=O)C1=C(C)N=c2s/c(=C/c3ccccc3)c(=O)n2C1c1ccc(OC)c(OC)c1 (configuration not stated) | 44 | 0.6 | 38 | 2 | 0.6 | 2
Cc1cccc(C)c1NC(=O)CSc1nnc(-c2ccco2)n1N | 10 | 0.4 | 57* | 14 | 0.9 | -15
Cc1ccc(C(=O)/C=C/c2ccc(Br)cc2)o1 | 8 | 0.9 | 13 | 11 | 0.9 | -6
CCOc1ccc(-c2nnc3sc(-c4ccccc4OC)nn23)cc1 | x | x | x | 14 | x | -14
O=C(/C(=C/O)N=Nc1ccc(Cl)cc1)c1ccncc1 | 46 | 0.3 | 66* | -1 | 0.5 | 4
COc1ccccc1CNC(=O)/C=C/c1cc2c(cc1Br)OCO2 | -36 | 1 | 4 | -44 | 1.4 | 46
CCOC(=O)Cn1ncc2c(=O)oc3ccccc3c21 | 7 | 0.9 | 9 | x | 0.9 | x
CC1CN(CCCOc2ccccc2[N+](=O)[O-])CC(C)O1 (configuration not stated) | 32 | 0.6 | 42 | 4 | 0.7 | -5
O=C1c2ccccc2C(=O)N1CCSc1ccccc1 | 22 | 0.5 | 52* | -4 | 0.8 | 4
COCCNC(=O)c1noc2c1CCc1cc(OC)ccc1-2 | 59* | 0.8 | 20 | x | 0.4 | x
